Test [1] deals with RAW-Dual. The experiment in a line: NF-kB SEAP reporter activity, fold change vs agonist alone; cytotoxicity flag (confluency mask): cytotoxic (confluency <70% of control); higher = enhanced NF-kB activity. The essentials: (§1)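 Cytotoxic wells were those whose IncuCyte confluency was below 70% of agonist controls in both mask sets. The cells were RAW-Dual macrophages at 50,000 cells/well in DMEM on 384-well plates, dosed with 50 nL of library stock by pin tool, stimulated with a PRR agonist 1 h later, and kept at 37 °C, 5% CO2 for 20 hours. IRF and NF-κB reporter activity, as fold change over agonist-alone wells, came from supernatant read by QuantiLuc luminescence and QuantiBlue absorbance, respectively.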

In test [2] the test system is RAW-Dual. The experiment in a line: NF-kB SEAP reporter activity, fold change vs agonist alone; higher = enhanced NF-kB activity. The essentials:
as §1

The subject of test [3] is RAW-Dual. The experiment in a line: NF-kB SEAP reporter activity, fold change vs agonist alone; cytotoxicity flag (confluency mask): not cytotoxic; higher = enhanced NF-kB activity. Put shortly:
as §1

Where [4] appears, read: agonist: ODN 1826 (TLR9) 0.5 ug/mL.
The mark [5] stands for this setting: agonist: Pam2CSK4 (TLR2/6) 0.1 ug/mL.
Where [6] appears, read: agonist: Pam3CSK4 (TLR2/1) 0.1 ug/mL.
Setting [7] is: library stock concentration (final ~1000-fold dilution): 10 mM, cytotoxicity flag (confluency mask): not cytotoxic, agonist: Imiquimod (TLR7) […].
[8] abbreviates: library stock concentration (final ~1000-fold dilution): 10 mM, cytotoxicity flag (confluency mask): not cytotoxic, agonist: MPLA (TLR4) […].
The mark [9] stands for this setting: library stock concentration (final ~1000-fold dilution): 10 mM, cytotoxicity flag (confluency mask): cytotoxic (confluency <70% of control), agonist: Imiquimod (TLR7) […].
[10] abbreviates: library stock concentration (final ~1000-fold dilution): 10 mM, cytotoxicity flag (confluency mask): cytotoxic (confluency <70% of control), agonist: MPLA (TLR4) […].

In all, about 2,900 compounds were measured (“NF-kB SEAP reporter activity, fold change vs agonist alone”: median about 0.99, highest 2% from about 2.6 on). Shown is part of a subset that was picked to be rich in the highest values.

The values that follow come from the supplement of paper PMC10037445.

Turning to `Cn1cc(-c2ccc(S(=O)(=O)n3ccc(/C=C/C(=O)Nc4ccccc4N)c3)cc2)cn1` (library stock concentration (final ~1000-fold dilution): 10 mM), the “NF-kB SEAP reporter activity” value in the test with RAW-Dual [1] (agonist: LPS (TLR4) 0.1 ug/mL) is 4.11; in the test with RAW-Dual [1] (setting [4]), 3.13; in the test with RAW-Dual [1] (setting [5]) it was 1.14; with RAW-Dual [1] (setting [6]), 2.27.

Consider `Nc1cc(F)ccc1NC(=O)/C=C/c1cnn(C/C=C/c2ccccc2)c1`, for which the “NF-kB SEAP reporter activity” value with RAW-Dual [2] (setting [7]) was found to be 1.14; in the test on RAW-Dual [2] (setting [8]), 1.2.

Regarding `COc1cc(C(=O)O)ccc1O` (library stock concentration (final ~1000-fold dilution): 10 mM), the “NF-kB SEAP reporter activity” value in the test on RAW-Dual [3] (agonist: LPS (TLR4) 0.1 ug/mL) was found to be 1.06; with RAW-Dual [3] (setting [4]) it was 1.12; in the test with RAW-Dual [3] (setting [5]), 1.14; in the test with RAW-Dual [3] (setting [6]) it was 1.16.

As for `COc1cc(C(=O)O)ccc1O`, the “NF-kB SEAP reporter activity” value in the test on RAW-Dual [2] (setting [7]) was found to be 0.937; in the test with RAW-Dual [2] (setting [8]), 1.02.

As to `CCCCOc1nc(N)c2c(n1)N(Cc1cccc(CN3CCCC3)c1)CC(=O)N2` (library stock concentration (final ~1000-fold dilution): 1 mM), the “NF-kB SEAP reporter activity” value in the test on RAW-Dual [3] (agonist: LPS (TLR4) 0.1 ug/mL) amounted to 2.53; in the test on RAW-Dual [3] (setting [4]) it was 1.13; in the test on RAW-Dual [3] (setting [5]), 1.17; in the test with RAW-Dual [3] (setting [6]), 1.25.

Regarding `COCCOc1nc(N)c2[nH]c(=O)n(Cc3ccc(C(=O)O)cc3)c2n1` (library stock concentration (final ~1000-fold dilution): 10 mM), the “NF-kB SEAP reporter activity” value in the test on RAW-Dual [3] (agonist: LPS (TLR4) 0.1 ug/mL) worked out at 7.55; with RAW-Dual [3] (setting [4]), 2.13; in the test with RAW-Dual [3] (setting [5]), 1.46; with RAW-Dual [3] (setting [6]), 2.77.

With `CCCCOc1nc(N)c2c(n1)N(Cc1cccc(CN3CCCC3)c1)CC(=O)N2`, the “NF-kB SEAP reporter activity” value worked out at 1.26 with RAW-Dual [2] (library stock concentration (final ~1000-fold dilution): 1 mM, cytotoxicity flag (confluency mask): not cytotoxic, agonist: Imiquimod (TLR7) […]) and 1.91 with RAW-Dual [2] (library stock concentration (final ~1000-fold dilution): 1 mM, cytotoxicity flag (confluency mask): not cytotoxic, agonist: MPLA (TLR4) […]).

For the molecule `COCCOc1nc(N)c2[nH]c(=O)n(Cc3ccc(C(=O)O)cc3)c2n1`, the entries for the “NF-kB SEAP reporter activity” value with RAW-Dual [2] (setting [7]) and in the test with RAW-Dual [2] (setting [8]) were 1.8 and 2.54, respectively.

Regarding `Cc1cn(C2CC(O)C(CO)O2)c(=O)[nH]c1=O` (configuration not stated) (library stock concentration (final ~1000-fold dilution): 10 mM), the “NF-kB SEAP reporter activity” value in the test on RAW-Dual [3] (agonist: LPS (TLR4) 0.1 ug/mL) amounted to 1.16; in the test with RAW-Dual [3] (setting [4]) it was 1.03; with RAW-Dual [3] (setting [5]), 1.12; in the test with RAW-Dual [3] (setting [6]) it was 1.11.

On to `Cc1cn(C2CC(O)C(CO)O2)c(=O)[nH]c1=O` (configuration not stated), for which the “NF-kB SEAP reporter activity” value with RAW-Dual [2] (setting [7]) was found to be 0.952; in the test on RAW-Dual [2] (setting [8]), 1.03.

As for `COCCOc1ccc2c(c1)ncn2-c1ccc2cccc(N3CCC(N)CC3)c2n1` (library stock concentration (final ~1000-fold dilution): 10 mM), the “NF-kB SEAP reporter activity” value is 0.593 in the test with RAW-Dual [1] (agonist: LPS (TLR4) 0.1 ug/mL), 0.758 in the test on RAW-Dual [1] (setting [4]), 0.862 with RAW-Dual [1] (setting [5]) and 1.32 in the test on RAW-Dual [1] (setting [6]).

Take `CC1(COc2ccc3c(c2)ncn3-c2ccc3cccc(N4CCC(N)CC4)c3n2)COC1` (library stock concentration (final ~1000-fold dilution): 10 mM): the “NF-kB SEAP reporter activity” value in the test on RAW-Dual [1] (agonist: LPS (TLR4) 0.1 ug/mL) stood at 0.769; in the test on RAW-Dual [1] (setting [4]), 1.59; with RAW-Dual [1] (setting [5]) it was 1.81; in the test on RAW-Dual [1] (setting [6]), 1.6.

On to `CC1(COc2ccc3c(c2)ncn3-c2ccc3cccc(N4CCC(N)CC4)c3n2)COC1`, for which the “NF-kB SEAP reporter activity” value in the test on RAW-Dual [2] (setting [9]) came out at 2.9; with RAW-Dual [2] (setting [10]) it was 1.43.

For the molecule `COCCOc1ccc2c(c1)ncn2-c1ccc2cccc(N3CCC(N)CC3)c2n1`, the “NF-kB SEAP reporter activity” value in the test on RAW-Dual [2] (setting [9]) was 2.77; with RAW-Dual [2] (setting [10]) it was 0.871.

In the case of `OCc1ccccc1OC1OC(CO)C(O)C(O)C1O` (configuration not stated) (library stock concentration (final ~1000-fold dilution): 10 mM), the “NF-kB SEAP reporter activity” value with RAW-Dual [3] (agonist: LPS (TLR4) 0.1 ug/mL) was determined as 0.986; in the test with RAW-Dual [3] (setting [4]), 1.08; with RAW-Dual [3] (setting [5]) it was 1.11; in the test with RAW-Dual [3] (setting [6]), 1.19.

Turning to `OCc1ccccc1OC1OC(CO)C(O)C(O)C1O` (configuration not stated), the “NF-kB SEAP reporter activity” value in the test with RAW-Dual [2] (setting [7]) was determined as 0.917; with RAW-Dual [2] (setting [8]) it was 1.04.

Consider `COc1cccc(-c2c(C)n(Cc3c(F)cccc3C(F)(F)F)c(=O)n(CC(NCCCC(=O)O)c3ccccc3)c2=O)c1F` (configuration not stated), for which, in the test on RAW-Dual [2] (setting [8]), the “NF-kB SEAP reporter activity” value turned out to be 1.03.

As to `COc1cccc(-c2c(C)n(Cc3c(F)cccc3C(F)(F)F)c(=O)n(CC(NCCCC(=O)O)c3ccccc3)c2=O)c1F` (configuration not stated) (library stock concentration (final ~1000-fold dilution): 10 mM), the “NF-kB SEAP reporter activity” value in the test with RAW-Dual [3] (agonist: LPS (TLR4) 0.1 ug/mL) came to 1.32; with RAW-Dual [3] (setting [4]) it was 1.06; with RAW-Dual [3] (setting [5]), 0.866; in the test on RAW-Dual [3] (setting [6]), 0.768.

Turning to `C=CC1(C)CC(OC(=O)CSCCN(CC)CC)C2(C)C(C)CCC3(CCC(=O)C32)C(C)C1O` (configuration not stated) (library stock concentration (final ~1000-fold dilution): 10 mM), the “NF-kB SEAP reporter activity” value came to 1.56 with RAW-Dual [3] (agonist: LPS (TLR4) 0.1 ug/mL), 0.725 in the test on RAW-Dual [3] (setting [4]), 1.11 with RAW-Dual [3] (setting [5]) and 0.934 in the test on RAW-Dual [3] (setting [6]).

For `C=CC1(C)CC(OC(=O)CSCCN(CC)CC)C2(C)C(C)CCC3(CCC(=O)C32)C(C)C1O` (configuration not stated), the “NF-kB SEAP reporter activity” value in the test on RAW-Dual [2] (setting [8]) amounted to 1.12.

Regarding `O=C1CCC(N2C(=O)c3ccccc3C2=O)C(=O)N1` (configuration not stated) (library stock concentration (final ~1000-fold dilution): 10 mM), the “NF-kB SEAP reporter activity” value amounted to 1.22 with RAW-Dual [3] (agonist: LPS (TLR4) 0.1 ug/mL), 1.01 in the test on RAW-Dual [3] (setting [4]), 0.95 in the test on RAW-Dual [3] (setting [5]) and 1.17 with RAW-Dual [3] (setting [6]).

With `Nc1cccc2c1C(=O)N(C1CCC(=O)NC1=O)C2=O` (configuration not stated), the “NF-kB SEAP reporter activity” value in the test with RAW-Dual [2] (setting [7]) is 1.6; in the test on RAW-Dual [2] (setting [8]), 1.07.

Turning to `Cc1sc2c(c1C)C(c1ccc(Cl)cc1)=NC(CC(=O)NCCCCNC(=O)COc1cccc3c1C(=O)N(C1CCC(=O)NC1=O)C3=O)c1nnc(C)n1-2` (configuration not stated) (library stock concentration (final ~1000-fold dilution): 10 mM), the “NF-kB SEAP reporter activity” value was found to be 7.56 in the test on RAW-Dual [1] (agonist: LPS (TLR4) 0.1 ug/mL), 3.05 in the test on RAW-Dual [1] (setting [4]), 1.99 in the test with RAW-Dual [1] (setting [5]) and 3.03 in the test with RAW-Dual [1] (setting [6]).

As for `Nc1cccc2c1C(=O)N(C1CCC(=O)NC1=O)C2=O` (configuration not stated) (library stock concentration (final ~1000-fold dilution): 10 mM), the “NF-kB SEAP reporter activity” value turned out to be 1.16 in the test with RAW-Dual [3] (agonist: LPS (TLR4) 0.1 ug/mL), 1.17 in the test with RAW-Dual [3] (setting [4]), 1.08 with RAW-Dual [3] (setting [5]) and 1.35 in the test with RAW-Dual [3] (setting [6]).

On to `Cc1sc2c(c1C)C(c1ccc(Cl)cc1)=N[C@@H](CC(=O)NCCCCCCCCNC(=O)COc1cccc3c1C(=O)N(C1CCC(=O)NC1=O)C3=O)c1nnc(C)n1-2` (some centres not stated), for which the “NF-kB SEAP reporter activity” value in the test on RAW-Dual [2] (setting [9]) came to 1.73; in the test on RAW-Dual [2] (setting [10]), 2.44.

Regarding `Cc1sc2c(c1C)C(c1ccc(Cl)cc1)=N[C@@H](CC(=O)NCCCCCCCCNC(=O)COc1cccc3c1C(=O)N(C1CCC(=O)NC1=O)C3=O)c1nnc(C)n1-2` (some centres not stated) (library stock concentration (final ~1000-fold dilution): 10 mM), the “NF-kB SEAP reporter activity” value worked out at 3.73 in the test with RAW-Dual [1] (agonist: LPS (TLR4) 0.1 ug/mL), 1.84 with RAW-Dual [1] (setting [4]), 1.74 with RAW-Dual [1] (setting [5]) and 3 in the test on RAW-Dual [1] (setting [6]).

With `Cc1sc2c(c1C)C(c1ccc(Cl)cc1)=NC(CC(=O)NCCCCNC(=O)COc1cccc3c1C(=O)N(C1CCC(=O)NC1=O)C3=O)c1nnc(C)n1-2` (configuration not stated), the “NF-kB SEAP reporter activity” value in the test on RAW-Dual [2] (setting [9]) was determined as 1.89; with RAW-Dual [2] (setting [10]), 2.59.

In the case of `O=C1CCC(N2C(=O)c3ccccc3C2=O)C(=O)N1` (configuration not stated), the “NF-kB SEAP reporter activity” value amounted to 0.926 with RAW-Dual [2] (setting [7]) and 0.792 in the test on RAW-Dual [2] (setting [8]).
